# According to the supplement of paper PMC11732987, “Enantioselective OTUD7B fragment discovery through chemoproteomics screening and high-throughput optimisation” (Communications Chemistry, 2025):
# Unmarked numbers belong to inactive results.
# What was measured:
# Assay in all cases: log2 ratio of Biotin-Ahx-Ub-VS probe labelling (fragment/DMSO); higher = less target engagement (more negative = stronger competition), active = hit call of the paper (q ≤ 0.05, log2 ratio ≤ -1)
# Settings in all cases: compound concentration: 200 uM; treatment time: 3 h
# [1] = molecular target: T1, OTUD6B (UniProt Q8N6M0)
# T1 sequence (whole entry): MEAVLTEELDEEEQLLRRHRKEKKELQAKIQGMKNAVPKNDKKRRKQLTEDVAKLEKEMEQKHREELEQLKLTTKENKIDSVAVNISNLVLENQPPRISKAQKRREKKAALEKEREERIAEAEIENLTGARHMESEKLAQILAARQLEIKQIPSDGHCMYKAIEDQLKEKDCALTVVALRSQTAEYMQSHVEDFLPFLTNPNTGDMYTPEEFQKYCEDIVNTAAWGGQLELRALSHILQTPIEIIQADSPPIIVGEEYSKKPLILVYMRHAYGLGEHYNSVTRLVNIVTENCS
# How it was run: (§1)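 HEK293T lysate (495 µg per sample, in Tris/CHAPS/IGEPAL buffer with protease inhibitors) was treated in triplicate with fragment at 200 µM or with DMSO for 3 h. It was then treated with Biotin-Ahx-Ub-VS (0.5 µM final) for 1 h. Labelled DUBs were NeutrAvidin-enriched, digested with LysC and trypsin, and run by diaPASEF LC-MS/MS. Spectronaut label-free quantities were global-median-normalised. Values are average log2 ratios fragment/DMSO by unpaired t-test, using proteins with ≥2 unique peptides.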
# [2] = molecular target: T2, OTUD7B (UniProt Q6GQQ9)
# T2 sequence (whole entry): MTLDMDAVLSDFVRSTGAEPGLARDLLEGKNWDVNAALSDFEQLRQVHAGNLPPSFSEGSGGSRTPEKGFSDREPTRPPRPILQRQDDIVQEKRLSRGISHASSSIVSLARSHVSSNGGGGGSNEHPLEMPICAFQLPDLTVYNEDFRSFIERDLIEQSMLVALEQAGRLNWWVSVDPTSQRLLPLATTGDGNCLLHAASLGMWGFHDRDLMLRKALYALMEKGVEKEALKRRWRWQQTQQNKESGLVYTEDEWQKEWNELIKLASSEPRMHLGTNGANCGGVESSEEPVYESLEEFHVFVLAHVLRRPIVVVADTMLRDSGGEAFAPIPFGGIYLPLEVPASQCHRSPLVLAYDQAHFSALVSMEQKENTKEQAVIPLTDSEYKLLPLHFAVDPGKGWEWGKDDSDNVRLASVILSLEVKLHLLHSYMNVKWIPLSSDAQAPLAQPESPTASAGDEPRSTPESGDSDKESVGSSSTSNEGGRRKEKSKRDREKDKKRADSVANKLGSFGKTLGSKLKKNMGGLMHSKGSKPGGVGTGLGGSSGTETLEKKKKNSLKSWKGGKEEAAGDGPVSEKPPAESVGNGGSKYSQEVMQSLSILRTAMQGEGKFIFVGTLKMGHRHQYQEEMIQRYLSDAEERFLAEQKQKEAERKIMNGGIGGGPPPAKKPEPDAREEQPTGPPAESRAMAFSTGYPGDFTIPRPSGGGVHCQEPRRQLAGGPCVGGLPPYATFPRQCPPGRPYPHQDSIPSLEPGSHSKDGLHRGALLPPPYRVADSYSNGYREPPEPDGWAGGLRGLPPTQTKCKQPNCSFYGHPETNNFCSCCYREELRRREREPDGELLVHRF
# How it was run: as §1
# [3] = molecular target: PRPF8 (UniProt Q6P2Q9)
# How it was run: as §1
# [4] = molecular target: T3, PSMD7 (UniProt P51665)
# T3 sequence (whole entry): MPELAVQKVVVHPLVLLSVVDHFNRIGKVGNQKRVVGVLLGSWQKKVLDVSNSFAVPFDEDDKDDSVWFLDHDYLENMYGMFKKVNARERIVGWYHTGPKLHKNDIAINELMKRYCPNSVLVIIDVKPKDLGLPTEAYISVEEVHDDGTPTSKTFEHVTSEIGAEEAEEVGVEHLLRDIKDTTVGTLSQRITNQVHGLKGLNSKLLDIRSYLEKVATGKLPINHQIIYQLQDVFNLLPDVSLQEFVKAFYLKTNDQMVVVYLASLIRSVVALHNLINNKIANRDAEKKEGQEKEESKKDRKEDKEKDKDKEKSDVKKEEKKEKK
# How it was run: as §1
# [5] = molecular target: UCHL1 (UniProt P09936)
# Chain of UCHL1 (P09936 whole entry, looked up): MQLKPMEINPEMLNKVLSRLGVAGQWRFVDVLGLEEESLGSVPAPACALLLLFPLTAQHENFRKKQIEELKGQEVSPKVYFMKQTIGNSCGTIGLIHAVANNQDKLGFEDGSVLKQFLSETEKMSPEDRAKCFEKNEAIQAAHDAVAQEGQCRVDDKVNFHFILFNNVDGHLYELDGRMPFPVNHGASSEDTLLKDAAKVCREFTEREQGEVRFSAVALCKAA
# How it was run: as §1
# [6] = molecular target: T4, UCHL3 (UniProt P15374)
# T4 sequence (whole entry): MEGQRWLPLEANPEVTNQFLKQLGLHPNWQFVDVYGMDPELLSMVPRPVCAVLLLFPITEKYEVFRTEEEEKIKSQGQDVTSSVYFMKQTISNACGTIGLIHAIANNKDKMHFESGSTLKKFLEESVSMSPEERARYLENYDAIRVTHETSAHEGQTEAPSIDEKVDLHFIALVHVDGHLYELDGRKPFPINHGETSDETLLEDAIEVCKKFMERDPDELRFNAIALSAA
# How it was run: as §1
# [7] = molecular target: T5, UCHL5 (UniProt Q9Y5K5)
# T5 sequence (whole entry): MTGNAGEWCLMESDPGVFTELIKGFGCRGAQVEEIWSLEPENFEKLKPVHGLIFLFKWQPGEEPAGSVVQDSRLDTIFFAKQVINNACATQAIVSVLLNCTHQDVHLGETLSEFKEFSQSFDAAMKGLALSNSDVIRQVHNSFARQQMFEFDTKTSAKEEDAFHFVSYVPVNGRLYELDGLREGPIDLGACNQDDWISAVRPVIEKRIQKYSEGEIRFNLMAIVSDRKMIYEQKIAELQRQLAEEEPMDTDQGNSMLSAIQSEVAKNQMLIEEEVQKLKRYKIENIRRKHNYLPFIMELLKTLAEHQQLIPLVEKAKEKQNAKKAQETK
# How it was run: as §1
# [8] = molecular target: USP10 (UniProt Q14694)
# Chain of USP10 (Q14694 whole entry): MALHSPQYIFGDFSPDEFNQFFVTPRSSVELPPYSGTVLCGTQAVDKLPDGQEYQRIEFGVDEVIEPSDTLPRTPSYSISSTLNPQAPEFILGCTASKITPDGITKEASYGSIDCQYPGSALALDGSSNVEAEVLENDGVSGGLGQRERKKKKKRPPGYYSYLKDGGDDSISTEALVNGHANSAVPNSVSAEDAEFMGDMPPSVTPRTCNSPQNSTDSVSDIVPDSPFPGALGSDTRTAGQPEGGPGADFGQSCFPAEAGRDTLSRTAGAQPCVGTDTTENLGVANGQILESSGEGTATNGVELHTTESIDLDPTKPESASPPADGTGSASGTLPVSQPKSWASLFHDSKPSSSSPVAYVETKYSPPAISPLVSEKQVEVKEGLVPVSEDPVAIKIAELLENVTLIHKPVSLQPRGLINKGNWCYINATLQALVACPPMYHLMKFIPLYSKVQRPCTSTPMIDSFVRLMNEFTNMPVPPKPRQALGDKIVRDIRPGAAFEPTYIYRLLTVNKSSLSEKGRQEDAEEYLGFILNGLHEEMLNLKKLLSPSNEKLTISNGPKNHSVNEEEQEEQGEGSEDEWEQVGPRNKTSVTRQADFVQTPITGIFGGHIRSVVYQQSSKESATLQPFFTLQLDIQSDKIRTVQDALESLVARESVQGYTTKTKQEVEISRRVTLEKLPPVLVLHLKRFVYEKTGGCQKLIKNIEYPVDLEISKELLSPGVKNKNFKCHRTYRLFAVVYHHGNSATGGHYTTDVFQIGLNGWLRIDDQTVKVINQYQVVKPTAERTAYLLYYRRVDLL
# How it was run: as §1
# [9] = molecular target: T6, USP15 (UniProt Q9Y4E8)
# T6 sequence (whole entry): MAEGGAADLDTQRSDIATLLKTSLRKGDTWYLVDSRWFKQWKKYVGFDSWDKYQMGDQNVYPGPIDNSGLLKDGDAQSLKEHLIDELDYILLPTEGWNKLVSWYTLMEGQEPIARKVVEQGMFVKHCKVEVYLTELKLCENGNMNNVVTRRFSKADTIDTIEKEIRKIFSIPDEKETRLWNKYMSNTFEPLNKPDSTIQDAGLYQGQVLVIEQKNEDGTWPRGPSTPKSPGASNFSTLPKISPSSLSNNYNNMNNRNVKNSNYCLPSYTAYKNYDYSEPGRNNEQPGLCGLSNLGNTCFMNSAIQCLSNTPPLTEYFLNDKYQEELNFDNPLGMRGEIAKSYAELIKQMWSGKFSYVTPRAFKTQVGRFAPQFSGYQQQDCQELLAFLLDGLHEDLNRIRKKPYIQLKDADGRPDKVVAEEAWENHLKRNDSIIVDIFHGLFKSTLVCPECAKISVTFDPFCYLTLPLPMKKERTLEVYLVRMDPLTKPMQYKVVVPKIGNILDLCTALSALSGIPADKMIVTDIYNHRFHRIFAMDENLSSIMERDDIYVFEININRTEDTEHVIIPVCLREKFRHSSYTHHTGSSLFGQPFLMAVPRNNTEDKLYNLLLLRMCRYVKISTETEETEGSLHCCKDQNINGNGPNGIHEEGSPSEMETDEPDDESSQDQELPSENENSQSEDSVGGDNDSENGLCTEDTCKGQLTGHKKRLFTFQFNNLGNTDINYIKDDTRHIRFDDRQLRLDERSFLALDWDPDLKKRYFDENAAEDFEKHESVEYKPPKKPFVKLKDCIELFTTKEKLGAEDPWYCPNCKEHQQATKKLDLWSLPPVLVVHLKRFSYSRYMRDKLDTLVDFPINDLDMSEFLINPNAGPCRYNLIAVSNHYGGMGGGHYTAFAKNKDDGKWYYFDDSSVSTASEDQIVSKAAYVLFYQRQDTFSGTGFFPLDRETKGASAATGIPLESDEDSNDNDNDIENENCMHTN
# How it was run: as §1
# [10] = molecular target: USP16 (UniProt Q9Y5T5)
# Chain of USP16 (Q9Y5T5 whole entry, looked up): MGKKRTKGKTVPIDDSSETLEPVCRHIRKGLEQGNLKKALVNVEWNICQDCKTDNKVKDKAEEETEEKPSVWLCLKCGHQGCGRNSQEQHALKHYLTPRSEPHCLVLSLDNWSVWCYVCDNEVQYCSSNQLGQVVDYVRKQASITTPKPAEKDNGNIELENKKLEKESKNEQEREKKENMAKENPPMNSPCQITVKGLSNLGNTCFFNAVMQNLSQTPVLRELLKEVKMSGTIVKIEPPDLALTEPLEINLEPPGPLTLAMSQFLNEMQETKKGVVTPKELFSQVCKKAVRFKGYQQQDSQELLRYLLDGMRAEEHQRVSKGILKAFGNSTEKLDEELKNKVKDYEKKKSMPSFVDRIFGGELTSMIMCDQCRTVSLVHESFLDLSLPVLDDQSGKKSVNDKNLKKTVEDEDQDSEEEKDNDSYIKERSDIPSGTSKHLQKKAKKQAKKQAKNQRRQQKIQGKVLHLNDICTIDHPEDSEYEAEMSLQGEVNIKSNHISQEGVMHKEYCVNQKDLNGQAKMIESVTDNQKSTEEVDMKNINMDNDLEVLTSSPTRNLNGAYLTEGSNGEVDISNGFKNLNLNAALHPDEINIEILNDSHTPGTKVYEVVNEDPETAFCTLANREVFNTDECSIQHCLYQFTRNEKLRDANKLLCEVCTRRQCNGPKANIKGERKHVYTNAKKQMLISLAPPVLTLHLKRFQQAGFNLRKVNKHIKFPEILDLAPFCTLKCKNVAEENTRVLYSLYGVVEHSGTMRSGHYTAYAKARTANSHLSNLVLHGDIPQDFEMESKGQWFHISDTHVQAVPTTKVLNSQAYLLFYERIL
# How it was run: as §1
smiles,measurement,setting,value
CCC(NC(=O)CCl)c1ccc(Cl)cc1 (stereo not given),log2 ratio of Biotin-Ahx-Ub-VS probe labelling,[1],0.0691
same,log2 ratio of Biotin-Ahx-Ub-VS probe labelling,[2],-1.12 (active)
same,log2 ratio of Biotin-Ahx-Ub-VS probe labelling,[3],0.164
same,log2 ratio of Biotin-Ahx-Ub-VS probe labelling,[4],-0.0211
same,log2 ratio of Biotin-Ahx-Ub-VS probe labelling,[5],-1.12 (active)
same,log2 ratio of Biotin-Ahx-Ub-VS probe labelling,[6],0.495
same,log2 ratio of Biotin-Ahx-Ub-VS probe labelling,[7],-0.175
same,log2 ratio of Biotin-Ahx-Ub-VS probe labelling,[8],-0.0683
same,log2 ratio of Biotin-Ahx-Ub-VS probe labelling,[9],-0.0837
same,log2 ratio of Biotin-Ahx-Ub-VS probe labelling,[10],-0.0971
